Laboratory results: PubChem BioAssay (NCATS)
Unmarked numbers belong to inactive results. The call rests on the fitted dose curve; in most records, active means well fitted activation curve with a large enough effect; inconclusive means small, poorly fitted or top-dose-only effect; inactive means no such curve, though single readings can be large or run the other way.

target: Cytochrome P450 3A4 (Homo sapiens) (UniProt P08684); assay: qHTS Assay for Activators of Cytochrome P450 3A4 (AID 885); details: recombinant CYP3A4, Luciferin-PPXE luminescence, 60 min; series mostly up to 57.1 µM; activity change, positive = activation: at the top concentration; further: nearly all actives have a fitted effect of over 65% in size
Sequence (P08684 whole entry, looked up): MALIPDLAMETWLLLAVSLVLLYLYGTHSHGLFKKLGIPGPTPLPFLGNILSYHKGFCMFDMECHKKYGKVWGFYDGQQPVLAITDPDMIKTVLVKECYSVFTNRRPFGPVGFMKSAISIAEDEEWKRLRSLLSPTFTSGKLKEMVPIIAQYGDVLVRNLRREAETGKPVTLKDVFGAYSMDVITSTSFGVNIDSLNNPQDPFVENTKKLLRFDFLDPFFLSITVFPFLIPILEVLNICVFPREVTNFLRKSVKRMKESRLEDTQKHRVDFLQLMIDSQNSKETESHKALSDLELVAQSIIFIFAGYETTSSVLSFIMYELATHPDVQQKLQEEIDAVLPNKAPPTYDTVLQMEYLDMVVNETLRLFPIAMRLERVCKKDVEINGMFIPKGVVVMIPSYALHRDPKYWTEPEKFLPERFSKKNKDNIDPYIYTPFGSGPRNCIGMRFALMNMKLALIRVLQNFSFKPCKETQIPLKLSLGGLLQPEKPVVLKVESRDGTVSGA
Protocol: NIH Molecular Libraries Screening Centers Network [MLSCN]
NIH Chemical Genomics Center [NCGC]
The P450 gene superfamily is involved in the metabolism and clearance of xenobiotics. This assay used human CYP3A4 to measure the dealkylation of luciferin-6' phenylpiperazinylyl (Luciferin-PPXE; […]) to luciferin. The luciferin is then measured by luminescence after the addition of a luciferase detection reagent. Luciferin-PPXE concentration in the assay was equal to its KM for CYP3A4. Inhibitors and some substrates limit the production of luciferin, and decrease measured luminescence; activators increase the production of luciferin and luminescence.
NCGC Assay Protocol Summary:
Two uL of enzyme and substrate mix (final concentrations: 20nM CYP3A4, 25uM Luciferin-PPXE, 200mM KPO4) were dispensed into a white, solid bottom 1536-well microtiter plate. 23nL of compound was transferred by a pin tool. The plate was incubated at RT for 10 min. Two uL of an NADPH regeneration solution (Promega supplied reagent) was dispensed and the reaction was allowed to continue for 60 min at RT. Then the reaction was stopped by reconstituted luciferin detection buffer. After another 20 min of incubation the plate was read on the ViewLux (Perkin Elmer) at 60 sec exposure and 2x2 binning. This protocol was carried out with Promega-Glo reagents and further information can be found at http://www.promega.com/tbs/tb325/tb325.pdf. Data were normalized to the to AC100 inhibition (57 uM ketoconazole).
Keywords: P450, CYP2D6, Luciferase, MLSMR, MLSCN, NIH Roadmap, qHTS, NCGC

SMILES	activity change, positive = activation
C[C@@H](C(=O)Nc1ccc2ccccc2c1)[C@@H]1C[C@@]1(C)[C@@H](NC(=O)Oc1ccc(F)cc1)c1ccccc1	-46.4%
COC(=O)[C@@]1(Cc2ccccc2)[C@H]2c3cc(C(=O)N4CCCC4)n(Cc4ccc(C)o4)c3C[C@H]2CN1C(=O)c1ccccc1	-86%
C[C@H](N)C1CCC(C(=O)Nc2ccncc2)CC1 (stereo not given in full)	-54.1%
COC(=O)[C@@]1(Cc2ccccc2)[C@H]2c3cc(C(=O)N4CCCC4)n(Cc4ccc(OC)c(OC)c4)c3C[C@H]2CN1C(=O)c1ccccc1	-98.4%
COc1ccc2nc3c(cc2c1)Cc1ccccc1-3	-98.7%
COC(=O)[C@@]1(Cc2ccc(OC)cc2)[C@H]2c3cc(C(=O)N(C)C)[nH]c3C[C@H]2CN1C(=O)c1ccccc1	-84.4%
COc1cc([C@H]2c3cc4c(cc3[C@@H](O)[C@@H]3COC(=O)[C@H]23)OCO4)cc(OC)c1OC	-98.1% [at 25.6 µM]
CCC/C=C(\CCC)C(NC(=O)c1ccccc1)c1ccccc1 (stereo not given)	-69%
COC(=O)c1ccc(C23CC2(C(NP(=O)(c2ccccc2)c2ccccc2)c2ccccc2)C3)cc1 (stereo not given)	-85.6%
COC(=O)[C@@]1(Cc2ccccc2)[C@H]2c3cc(C(=O)N4CCCC4)n(Cc4ccc(O)c(OC)c4)c3C[C@H]2CN1C(=O)c1ccccc1	-119%
O=C(Nc1ccc2ccccc2c1)[C@H]1C[C@@H]1[C@H](NP(=O)(c1ccccc1)c1ccccc1)c1ccccc1	-61.7%
CCCC1(C(=O)OC)C=C2C(=C(C)C(=O)C2C)CN1 (stereo not given)	-86.4%
O=C(N[C@@H](c1ccccc1)[C@@H]1C[C@H]1C(=O)NCc1ccccn1)OCc1ccccc1	-63.3%
CCCCC[C@H](O)c1cccc(OCc2ccc3ccccc3n2)c1	-82.1%
COc1ccc2c(=O)cc(-c3ccccc3)oc2c1O	-38.9%
O=c1cc(-c2ccccc2O)oc2ccc3ccccc3c12	-56.8%
c1ccc2c(c1)Cc1cc3cc4c(cc3nc1-2)OCO4	-99.7%
C=C1C(=O)C=C2CN(C(=O)c3ccccc3)[C@@](Cc3ccc(F)cc3)(C(=O)OC)[C@@H]12	-66.5%
COC(=O)[C@@H]1C[C@H]1[C@@H](NC(=O)Oc1ccc(F)cc1)c1ccccc1	-89.3%
CC(=O)N[C@@H](c1ccccc1)[C@]1(C)C[C@H]1[C@@H](C)C(=O)Nc1ccc2ccccc2c1	-68.7%

SMILES	activity change, positive = activation
COc1ccc(NC(=O)/C=C\c2ccc(Cl)cc2)cc1	-83.6%
C[C@@H](C(=O)O)[C@@H]1C[C@@]1(C)[C@@H](NC(=O)OCc1ccccc1)c1ccccc1	-31.6%
C[C@@H](C(=O)Nc1ccc2ccccc2c1)[C@@H]1C[C@@]1(C)[C@@H](NC(=O)c1ccncc1Cl)c1ccccc1	-85.6%
CC(C)(C)C(=O)NC(c1ccc(Cl)cc1)[C@]1(C)C[C@H]1C1CCCCC1 (stereo not given in full)	-60.2%
COC(=O)[C@@]1(Cc2ccc(F)cc2)[C@H]2c3cc(C(=O)N4CCCC4)n(Cc4ccccc4)c3C[C@H]2CN1C(=O)c1ccccc1	-68.6%
CCC[C@@H]1C[C@@]1(CCC)C(NS(=O)(=O)c1cccc2cccnc12)c1ccc(Cl)cc1 (stereo not given in full)	-96.5%
COC(=O)[C@@]1(Cc2ccc(F)cc2)[C@H]2c3cc(C(=O)N(C)C)n(Cc4ccc(C)c(F)c4F)c3C[C@H]2CN1C(=O)c1ccccc1	-76.8%
COC(=O)[C@@]1(Cc2ccccc2)[C@H]2c3cc(C(=O)N4CCCC4)n(Cc4ccccn4)c3C[C@H]2CN1C(=O)c1ccccc1	-106%
C[C@@H](C(=O)Nc1ccc2ccccc2c1)[C@H]1C[C@]1(C)[C@H](NS(=O)(=O)c1ccc(-c2ccccc2)cc1)c1ccccc1	-78.3%
COC(=O)C1(Cc2ccccc2)C=C2C(=C(C)C(=O)C2C)CN1 (stereo not given)	-42.6%
CCC/C=C(\CCC)C(NP(=O)(c1ccccc1)c1ccccc1)c1ccc(-c2ccccc2)cc1 (stereo not given)	-71.9%
Cc1ccc(S(=O)(=O)Oc2ccc(N=Nc3ccc(-c4ccc(N=Nc5c(O)ccc6cc(S(=O)(=O)O)cc(S(=O)(=O)O)c56)c(C)c4)cc3C)cc2)cc1	-51.2%
O=c1c(O)c(-c2ccc(O)cc2)oc2cc(O)ccc12	-52.6%
COC(=O)[C@@H]1C[C@H]1[C@@H](NC(=O)c1cnccn1)c1ccccc1	-35%
O=c1cc(-c2ccccc2)oc2c1ccc1ccccc12	-96.3%
CCC/C=C(\CCC)C(NC(=O)Cc1ccccc1)c1ccc(C(=O)OC)cc1 (stereo not given)	-76.6%
O=C(NCCc1c[nH]c2ccccc12)[C@H]1C[C@@H]1[C@H](NP(=O)(c1ccccc1)c1ccccc1)c1ccccc1	-101%
C[C@@H](C(=O)Nc1ccc2ccccc2c1)[C@H]1C[C@]1(C)[C@H](NC(=O)OCc1ccccc1)c1ccccc1	-105%
O=c1cc(-c2ccccc2O)oc2cc(O)cc(O)c12	-98.5%
COC(=O)[C@@]1(Cc2ccc(F)cc2)[C@H]2c3cc(C(=O)N4CCCC4)n(Cc4cccc5ccccc45)c3C[C@H]2CN1C(=O)c1ccccc1	-98.7%
